# Legend:
# Experiment in all cases: protein domain microarray probed with biotinylated miRNA; Domain array: 20 mM Tris-HCl pH 7.4, 200 mM KCl, 0.2 mM EDTA, 0.05% NP40, 2 ug/ul heparin, overnight 4 C. ORF array: PBS pH 7.0 with RNase inhibitor, 100 ng RNA; high values mean tight binding
# Settings in all cases: ssRNA
# [1] = biological target: T1, RKHD1 (Homo sapiens, UniProt Q86XN8)
# T1 sequence: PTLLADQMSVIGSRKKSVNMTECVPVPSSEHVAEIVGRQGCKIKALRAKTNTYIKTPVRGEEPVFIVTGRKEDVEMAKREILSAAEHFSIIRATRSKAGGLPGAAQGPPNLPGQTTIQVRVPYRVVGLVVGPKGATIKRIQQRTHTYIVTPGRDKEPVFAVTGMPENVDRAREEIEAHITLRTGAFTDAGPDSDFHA
# [2] = biological target: T2, RBMS3 (Homo sapiens, UniProt Q6XE24)
# T2 sequence: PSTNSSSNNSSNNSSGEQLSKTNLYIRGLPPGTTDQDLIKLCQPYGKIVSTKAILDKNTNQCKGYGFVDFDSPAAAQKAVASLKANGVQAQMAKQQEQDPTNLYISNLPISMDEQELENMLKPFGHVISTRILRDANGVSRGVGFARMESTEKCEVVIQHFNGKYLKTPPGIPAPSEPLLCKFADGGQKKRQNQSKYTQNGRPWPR
# [3] = biological target: SAFB1 (Homo sapiens, UniProt Q15424)
# Sequence of SAFB1 (Q15424 380-500): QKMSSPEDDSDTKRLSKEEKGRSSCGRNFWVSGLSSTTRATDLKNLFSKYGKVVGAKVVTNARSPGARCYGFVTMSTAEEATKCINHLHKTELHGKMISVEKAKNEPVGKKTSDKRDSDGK
# [4] = biological target: T3, PSF (Homo sapiens, UniProt P23246)
# T3 sequence: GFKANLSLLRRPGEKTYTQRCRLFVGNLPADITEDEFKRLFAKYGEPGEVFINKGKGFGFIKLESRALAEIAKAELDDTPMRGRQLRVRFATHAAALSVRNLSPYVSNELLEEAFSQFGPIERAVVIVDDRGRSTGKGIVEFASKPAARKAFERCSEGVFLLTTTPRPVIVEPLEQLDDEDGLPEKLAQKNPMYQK
# [5] = biological target: T4, ADAR(1) (Homo sapiens, UniProt P55265)
# T4 sequence: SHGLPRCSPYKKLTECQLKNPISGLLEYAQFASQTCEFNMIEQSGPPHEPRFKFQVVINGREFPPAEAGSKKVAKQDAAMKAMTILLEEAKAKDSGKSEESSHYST
# [6] = biological target: T5, ANKRD17 (Homo sapiens, UniProt O75179)
# T5 sequence: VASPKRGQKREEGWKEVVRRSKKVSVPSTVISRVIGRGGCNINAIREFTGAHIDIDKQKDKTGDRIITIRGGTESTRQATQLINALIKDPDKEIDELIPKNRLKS
# [7] = biological target: T6, YTHDC2 (Homo sapiens, UniProt Q9H6S0)
# T6 sequence: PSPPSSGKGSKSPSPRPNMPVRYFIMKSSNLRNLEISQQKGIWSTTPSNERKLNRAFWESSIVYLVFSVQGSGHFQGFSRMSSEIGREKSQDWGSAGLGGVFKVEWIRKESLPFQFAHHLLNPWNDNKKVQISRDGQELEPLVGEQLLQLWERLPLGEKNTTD
# [8] = biological target: VIGILIN(11-14) (Homo sapiens, UniProt Q00341)
# Sequence of VIGILIN(11-14) (Q00341 861-1229): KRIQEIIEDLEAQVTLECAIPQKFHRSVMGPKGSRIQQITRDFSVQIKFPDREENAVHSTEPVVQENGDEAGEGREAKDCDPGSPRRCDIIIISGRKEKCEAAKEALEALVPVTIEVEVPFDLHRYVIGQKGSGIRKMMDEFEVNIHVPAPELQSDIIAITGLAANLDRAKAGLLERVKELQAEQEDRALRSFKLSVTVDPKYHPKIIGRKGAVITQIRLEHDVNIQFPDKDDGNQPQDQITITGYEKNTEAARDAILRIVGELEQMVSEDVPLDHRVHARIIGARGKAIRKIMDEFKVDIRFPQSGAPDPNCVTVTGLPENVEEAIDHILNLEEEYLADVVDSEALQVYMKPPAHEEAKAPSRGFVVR
# [9] = biological target: T7, RBM20 (Homo sapiens, UniProt Q5T481)
# T7 sequence: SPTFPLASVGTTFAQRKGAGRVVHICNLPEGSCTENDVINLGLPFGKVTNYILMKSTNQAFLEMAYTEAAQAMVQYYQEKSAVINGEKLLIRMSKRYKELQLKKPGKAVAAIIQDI
# [10] = biological target: T8, RNPC3(1) (Homo sapiens, UniProt Q96LT9)
# T8 sequence: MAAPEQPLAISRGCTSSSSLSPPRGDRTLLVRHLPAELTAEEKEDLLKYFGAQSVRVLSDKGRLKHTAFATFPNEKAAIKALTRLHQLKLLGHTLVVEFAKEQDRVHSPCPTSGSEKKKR
sequence,measurement,setting,value
UAGCUUAUCAGACUGAUGUUGA,binding signal,[1],977 ± 62.8 fluorescence intensity
same,binding signal,[2],45.1 ± 0.672 fluorescence intensity
same,binding signal,[3],37.5 ± 1.2 fluorescence intensity
UGAGGUAGUAGGUUGUGUGGUU,binding signal,[4],1020 ± 15.7 fluorescence intensity
same,binding signal,[5],30.1 ± 1.12 fluorescence intensity
same,binding signal,[1],1570 ± 135 fluorescence intensity
same,binding signal,[6],94.6 ± 8.68 fluorescence intensity
same,binding signal,[2],564 ± 40.7 fluorescence intensity
same,binding signal,[7],156 ± 16.8 fluorescence intensity
same,binding signal,[8],968 ± 111 fluorescence intensity
same,binding signal,[9],66.7 ± 5.15 fluorescence intensity
same,binding signal,[3],633 ± 29.4 fluorescence intensity
same,binding signal,[10],391 ± 55.5 fluorescence intensity
UGAGGUAGUAGGUUGUAUAGUU,binding signal,[4],265 ± 6.17 fluorescence intensity
same,binding signal,[1],1260 ± 32.7 fluorescence intensity
same,binding signal,[6],26 ± 1.62 fluorescence intensity
same,binding signal,[2],86.8 ± 4.41 fluorescence intensity
same,binding signal,[7],27.7 ± 2.35 fluorescence intensity
same,binding signal,[8],145 ± 5.55 fluorescence intensity
same,binding signal,[3],94.4 ± 9.54 fluorescence intensity
same,binding signal,[10],38.5 ± 11.8 fluorescence intensity
CAGUGCAAUGAUGAAAGGGCAU,binding signal,[4],80.6 ± 13.1 fluorescence intensity
same,binding signal,[1],1330 ± 109 fluorescence intensity
same,binding signal,[6],37 ± 2.43 fluorescence intensity
same,binding signal,[2],211.2 ± 1.16 fluorescence intensity
same,binding signal,[7],65.2 ± 5.22 fluorescence intensity
same,binding signal,[8],287 ± 28.5 fluorescence intensity
same,binding signal,[9],34.77 ± 0.255 fluorescence intensity
same,binding signal,[3],228 ± 31.6 fluorescence intensity
same,binding signal,[10],61.8 ± 4.94 fluorescence intensity
AGAGGUAGUAGGUUGCAUAGUU,binding signal,[4],905 ± 13.5 fluorescence intensity
same,binding signal,[5],20.7 ± 1.3 fluorescence intensity
same,binding signal,[1],2940 ± 199 fluorescence intensity
same,binding signal,[6],36.4 ± 1.75 fluorescence intensity
same,binding signal,[2],410 ± 20.1 fluorescence intensity
same,binding signal,[7],114 ± 5.32 fluorescence intensity
same,binding signal,[8],285 ± 6.8 fluorescence intensity
same,binding signal,[9],39.7 ± 5.85 fluorescence intensity
same,binding signal,[3],280 ± 28.4 fluorescence intensity
same,binding signal,[10],201 ± 18.2 fluorescence intensity
UGAGGUAGUAGGUUGUAUGGUU,binding signal,[4],837 ± 12.7 fluorescence intensity
same,binding signal,[5],27.9 ± 1.27 fluorescence intensity
same,binding signal,[1],1910 ± 204 fluorescence intensity
same,binding signal,[6],51.9 ± 4.92 fluorescence intensity
same,binding signal,[2],363 ± 14.3 fluorescence intensity
same,binding signal,[7],143 ± 6.97 fluorescence intensity
same,binding signal,[8],911 ± 66.7 fluorescence intensity
same,binding signal,[9],53.6 ± 5.51 fluorescence intensity
same,binding signal,[3],299 ± 26.8 fluorescence intensity
same,binding signal,[10],192 ± 55.7 fluorescence intensity

# From paper PMC11574364
